Laboratory results: PubChem BioAssay (EPA / NIEHS)
Several values for one entry are separate records, joined by “and”; a condition that tells them apart may be missing. Identical values can stand only once. Some structures have more than one record in an assay (separate samples or runs), and their calls can disagree. Activity calls are given as the source filed them. How the source made its calls: active means hit-call score of the fitted dose curve at least 0.9, where 1 is the maximum; inactive means score below 0.9.

Columns and labels:
[1] = read-out: Transforming growth factor beta 1 (TGFb1), TGFB1 (gene 7040); assay: BSK_KF3CT_TGFb1: BioMAP Diversity Plus: KF3CT Assay for Transforming growth factor beta 1 (TGFb1) Biomarker Activity (AID 2283072); conditions: primary human keratinocytes with fibroblasts; actives raise or lower the signal
Outline: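 Human keratinocyte plus foreskin fibroblast primary co-culture, dosed with chemical for 24 h. TGF-b1 quantified by ELISA. Activity fitted bidirectionally against DMSO negative control as baseline.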

[2] = read-out: C-C motif chemokine 2 (Homo sapiens) (UniProt P13500); assay: BSK_KF3CT_MCP1: BioMAP Diversity Plus: KF3CT Assay for Monocyte Chemoattractant Protein 1 (MCP1/CCL2) Biomarker Activity (AID 2283073); conditions: primary human keratinocytes with fibroblasts; actives raise or lower the signal
Outline: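 Human keratinocyte plus foreskin fibroblast primary co-culture exposed to chemical for 24 h. MCP-1 levels measured by ELISA. Bidirectional curve fitting relative to DMSO negative control as baseline.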

[3] = read-out: Matrix Metallopeptidase 9 (MMP9), MMP9 (gene 4318); assay: BSK_KF3CT_MMP9: BioMAP Diversity Plus: KF3CT Assay for Matrix Metallopeptidase 9 (MMP9) Biomarker Activity (AID 2283074); conditions: primary human keratinocytes with fibroblasts; actives raise or lower the signal;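 on AC50: MMP9 protein level quantified by ELISA in the co-culture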
Outline: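 Keratinocyte plus foreskin fibroblast human primary skin co-culture was dosed with chemical and MMP-9 was quantified by ELISA 24 h later. Bidirectional curve fitting used DMSO as negative control and activity baseline.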

[4] = read-out: urokinase plasminogen activator (uPA), PLAU (gene 5328); assay: BSK_KF3CT_uPA: BioMAP Diversity Plus: KF3CT Assay for urokinase plasminogen activator (uPA) Biomarker Activity (AID 2283075); conditions: primary human keratinocytes with fibroblasts; actives raise or lower the signal
Outline: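 Human keratinocyte plus foreskin fibroblast primary co-culture exposed to chemical for 24 h. uPA levels were quantified by ELISA, and activity was fitted bidirectionally against a DMSO negative-control baseline.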

CD40, CD40 (gene 958) = assay: BSK_LPS_CD40: BioMAP Diversity Plus: LPS Assay for CD40 Biomarker Activity (AID 2283076); conditions: primary human HUVEC with PBMC; actives raise or lower the signal
Outline: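 Primary human umbilical vein endothelial cells co-cultured with peripheral blood mononuclear cells, LPS-stimulated, were dosed with chemical and read 24 h later. CD40 levels were measured by ELISA and fitted bidirectionally against DMSO as negative control and baseline.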

[5] = read-out: E-selectin (Homo sapiens) (UniProt P16581); assay: BSK_LPS_Eselectin: BioMAP Diversity Plus: LPS Assay for Eselectin Biomarker Activity (AID 2283077); conditions: primary human HUVEC with PBMC; actives raise or lower the signal
Outline: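 Human umbilical vein endothelial cells co-cultured with peripheral blood mononuclear cells under LPS stimulation; E-selectin measured by ELISA 24 h after chemical dosing. Activity fitted bidirectionally against DMSO as negative control and baseline.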

[6] = read-out: Interleukin-8 (IL8), CXCL8 (gene 3576); assay: BSK_LPS_IL8: BioMAP Diversity Plus: LPS Assay for Interleukin-8 (IL8) Biomarker Activity (AID 2283078); conditions: primary human HUVEC with PBMC; actives raise or lower the signal
Outline: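 Human umbilical vein endothelial cells co-cultured with PBMC were stimulated with LPS; IL-8 levels were measured by ELISA 24 h after chemical dosing. Activity was fitted bidirectionally against DMSO as negative control and baseline.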

[7] = BSK_LPS_SRB: Viability Assessment in the BioMAP Diversity Plus: LPS Assay (AID 2283079); conditions: primary human HUVEC with PBMC;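 further: total protein by sulforhodamine B absorbance as a cytotoxicity measure; measured one day after compound addition; fitted in both directions against DMSO so loss or gain of signal counts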
Outline: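 Human umbilical vein endothelial cells co-cultured with PBMC (LPS system) were dosed for 24 h. Total protein was stained with 0.1% sulforhodamine B after 10% TCA fixation, read at 560 nm, and fitted bidirectionally against DMSO baseline.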

[8] = read-out: Interleukin-1 alpha (IL1a), IL1A (gene 3552); assay: BSK_LPS_IL1a: BioMAP Diversity Plus: LPS Assay for Interleukin-1 alpha (IL1a) Biomarker Activity (AID 2283080); conditions: primary human HUVEC with PBMC; actives raise or lower the signal
Outline: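 Human umbilical vein endothelial cells co-cultured with peripheral blood mononuclear cells were LPS-stimulated and exposed to test chemicals for 24 h. IL-1 alpha was quantified by ELISA, with bidirectional curve fitting against DMSO as the negative control and baseline.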

Measured: AC50

E-selectin (Homo sapiens), sequence (P16581 whole entry, looked up): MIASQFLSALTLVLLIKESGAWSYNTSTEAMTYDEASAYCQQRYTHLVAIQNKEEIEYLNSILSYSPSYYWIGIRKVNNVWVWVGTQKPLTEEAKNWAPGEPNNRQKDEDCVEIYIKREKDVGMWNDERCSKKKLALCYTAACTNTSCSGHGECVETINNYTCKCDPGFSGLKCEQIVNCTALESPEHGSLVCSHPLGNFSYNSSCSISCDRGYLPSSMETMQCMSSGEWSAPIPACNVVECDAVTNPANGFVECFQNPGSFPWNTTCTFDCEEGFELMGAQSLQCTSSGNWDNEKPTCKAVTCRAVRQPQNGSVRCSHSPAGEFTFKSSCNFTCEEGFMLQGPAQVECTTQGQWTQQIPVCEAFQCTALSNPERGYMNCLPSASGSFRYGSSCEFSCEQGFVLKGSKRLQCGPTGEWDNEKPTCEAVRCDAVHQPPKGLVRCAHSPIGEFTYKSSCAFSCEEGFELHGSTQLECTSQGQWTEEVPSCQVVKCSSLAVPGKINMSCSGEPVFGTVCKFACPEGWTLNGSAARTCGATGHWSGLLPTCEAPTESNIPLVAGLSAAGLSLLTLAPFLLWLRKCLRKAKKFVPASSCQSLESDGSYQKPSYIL

ClC1C(Cl)C(Cl)C(Cl)C(Cl)C1Cl (stereo unspecified)
inactive: [1] | [2] | [3] | [4] | CD40, CD40 (gene 958) | [5] | [6] | [7] | [8]
active: [1] 20 µM

COc1nn(CSP(=S)(OC)OC)c(=O)s1
active: [5] 4.79 µM
inactive: all other assays above

CN1CSC(=S)N(C)C1
active: [3] 14.4 µM | [5] 19 µM | [6] 13 µM | [8] 12.8 µM
inactive: all other assays above

O=C(O)CCCOc1ccc(Cl)cc1Cl
inactive: all assays above

N#CN
inactive: all assays above

N#Cc1c(Cl)c(Cl)c(Cl)c(C#N)c1Cl
active: [1] 1.32 µM | [2] 1.79 µM | [3] 1.23 µM | [4] 1.66 µM | CD40, CD40 (gene 958) 0.148 µM | [5] 0.758 µM | [6] 1.2 µM | [7] 3.65 µM | [8] 1.03 µM

CCCN(CCOc1c(Cl)cc(Cl)cc1Cl)C(=O)n1ccnc1
active: CD40, CD40 (gene 958) 20 µM | [7] 31.4 µM
inactive: all other assays above

CC(C)(C)C(O)C(Oc1ccc(Cl)cc1)n1cncn1 (stereo unspecified)
inactive: all assays above

CNC(=O)Oc1cccc(N=CN(C)C)c1
active: CD40, CD40 (gene 958) 13.5 µM | [5] 20 µM | [6] 20 µM
inactive: all other assays above

O=S1OCC2C(CO1)C1(Cl)C(Cl)=C(Cl)C2(Cl)C1(Cl)Cl (stereo unspecified)
inactive: [1]
active: [3] 15.9 µM | [4] 30.9 µM | CD40, CD40 (gene 958) 29.2 µM | [5] 30.9 µM | [6] 33.5 µM | [8] 16.3 µM

CC(C)(C)C(O)/C(=C\c1ccc(Cl)cc1Cl)n1cncn1 (stereo unspecified)
active: [2] 34.3 µM | [3] 28.5 µM | [4] 32.2 µM | CD40, CD40 (gene 958) 18.4 µM | [5] 21.9 µM | [6] 32.4 µM | [7] 31 µM | [8] 33.2 µM
inactive: [1]

COC(=O)c1ccccc1S(=O)(=O)NC(=O)Nc1nc(C)nc(OC)n1
inactive: all assays above

CC1(c2ccc(Oc3ccccc3)cc2)OC(=O)N(Nc2ccccc2)C1=O (stereo unspecified)
active: CD40, CD40 (gene 958) 24.1 µM | [5] 20 µM | [6] 20 µM | [7] 31 µM
inactive: all other assays above

CCOCN(C(=O)CCl)c1c(C)cccc1CC
active: [3] 12.7 µM | CD40, CD40 (gene 958) 14.8 µM | [5] 28.5 µM | [7] 22.7 µM
inactive: all other assays above

CC(C)OC(=O)Nc1cccc(Cl)c1
active: [7] 3.97 µM
inactive: all other assays above

COP(=O)(OC)OC=C(Cl)Cl
active: CD40, CD40 (gene 958) 27.3 µM
inactive: all other assays above

Cc1[nH]c(=O)n(C(C)(C)C)c(=O)c1Cl
not listed: CD40, CD40 (gene 958)
inactive: all other assays above

O=C1c2ccccc2C(=O)N1SC(Cl)(Cl)Cl
active: [7] 0.303 µM
inactive: all other assays above

O=[N+]([O-])c1c(Cl)c(Cl)c(Cl)c(Cl)c1Cl
active: [3] 15.7 µM | [4] 31 µM | CD40, CD40 (gene 958) 17.9 µM | [5] 31.1 µM
inactive: all other assays above

CCC(C)(NC(=O)c1cc(Cl)c(C)c(Cl)c1)C(=O)CCl (stereo unspecified)
active: [1] 20 µM | [2] 15.9 µM | [3] 7.45 µM | [4] 35.5 µM | CD40, CD40 (gene 958) 3.52 µM | [5] 10.1 µM | [6] 12.2 µM | [7] 20 µM | [8] 15.9 µM

Oc1ccc(Cl)cc1Cc1ccccc1
active: CD40, CD40 (gene 958) 21.1 µM [middle of 7 runs] | [5] 31.3 µM [middle of 6 runs] | [6] 35.3 µM [middle of 7 runs] | [7] 29.3 µM [middle of 7 runs] | [8] 31.8 µM [middle of 6 runs]

Cc1cc(C)nc(NC(=O)NS(=O)(=O)c2ccccc2C(=O)OC2COC2)n1
inactive: all assays above

COC(=O)c1ccccc1CS(=O)(=O)NC(=O)Nc1nc(OC)cc(OC)n1
inactive: all assays above

Oc1cc(Cl)ccc1Oc1ccc(Cl)cc1Cl
active: [1] 18.5 µM [middle of 4 runs] | [2] 36.6 µM [middle of 4 runs] | [3] 15.2 µM [middle of 4 runs] | [4] 31 µM [middle of 4 runs] | CD40, CD40 (gene 958) 12.3 µM and 9.21 µM and 12.1 µM | [5] 15.6 µM [middle of 4 runs] | [6] 27.6 µM [middle of 4 runs] | [7] 17.1 µM and 19.7 µM and 18.7 µM | [8] 14.3 µM and 14.6 µM and 29 µM

CCCN(CCC)c1c([N+](=O)[O-])cc(C(F)(F)F)cc1[N+](=O)[O-]
active: CD40, CD40 (gene 958) 20.4 µM | [5] 15.2 µM
inactive: all other assays above

O=C(Nc1ccccc1)Nc1cnns1
inactive: all assays above

C#CCN1C(=O)COc2cc(F)c(N3C(=O)C4=C(CCCC4)C3=O)cc21
inactive: all assays above

OCCOc1ccccc1
inactive: all assays above
